# Source: the supplement of paper PMC10849652
# Of roughly 7,900 targets only a part is listed; those with a hit were picked by preference. About 0.6% of all pairs of compound and target were hits.
# Compound: CN1CCc2c(c3ccccc3n2Cc2ccc(C(=O)NO)cc2)C1 [Tubastatin A]
# Assay: log2 fold change, soluble protein after heating vs DMSO (PISA); higher = thermal stabilisation; K562 cells, 10 uM, 30 min; active = over 0.2 and 3.5 SD of the protein, either way, in both replicates (recomputed)
# Outline: (§1)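 K562 cells at 2×10^6 cells/mL were given 10 μM compound for 30 min. Aliquots then went through 3 min of heating across 48°C-58°C, were pooled, and were extracted in PBS with 0.5% NP-40 at 4°C, and the supernatant after 21,000xg for 90 min was quantified by TMTpro 16plex LC-MS/MS with channel sums equalised. Thermal stability relative to control samples, from duplicates, is given as log2 fold change.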
# Sequence of UniProt O95373 (O95373 whole entry, looked up): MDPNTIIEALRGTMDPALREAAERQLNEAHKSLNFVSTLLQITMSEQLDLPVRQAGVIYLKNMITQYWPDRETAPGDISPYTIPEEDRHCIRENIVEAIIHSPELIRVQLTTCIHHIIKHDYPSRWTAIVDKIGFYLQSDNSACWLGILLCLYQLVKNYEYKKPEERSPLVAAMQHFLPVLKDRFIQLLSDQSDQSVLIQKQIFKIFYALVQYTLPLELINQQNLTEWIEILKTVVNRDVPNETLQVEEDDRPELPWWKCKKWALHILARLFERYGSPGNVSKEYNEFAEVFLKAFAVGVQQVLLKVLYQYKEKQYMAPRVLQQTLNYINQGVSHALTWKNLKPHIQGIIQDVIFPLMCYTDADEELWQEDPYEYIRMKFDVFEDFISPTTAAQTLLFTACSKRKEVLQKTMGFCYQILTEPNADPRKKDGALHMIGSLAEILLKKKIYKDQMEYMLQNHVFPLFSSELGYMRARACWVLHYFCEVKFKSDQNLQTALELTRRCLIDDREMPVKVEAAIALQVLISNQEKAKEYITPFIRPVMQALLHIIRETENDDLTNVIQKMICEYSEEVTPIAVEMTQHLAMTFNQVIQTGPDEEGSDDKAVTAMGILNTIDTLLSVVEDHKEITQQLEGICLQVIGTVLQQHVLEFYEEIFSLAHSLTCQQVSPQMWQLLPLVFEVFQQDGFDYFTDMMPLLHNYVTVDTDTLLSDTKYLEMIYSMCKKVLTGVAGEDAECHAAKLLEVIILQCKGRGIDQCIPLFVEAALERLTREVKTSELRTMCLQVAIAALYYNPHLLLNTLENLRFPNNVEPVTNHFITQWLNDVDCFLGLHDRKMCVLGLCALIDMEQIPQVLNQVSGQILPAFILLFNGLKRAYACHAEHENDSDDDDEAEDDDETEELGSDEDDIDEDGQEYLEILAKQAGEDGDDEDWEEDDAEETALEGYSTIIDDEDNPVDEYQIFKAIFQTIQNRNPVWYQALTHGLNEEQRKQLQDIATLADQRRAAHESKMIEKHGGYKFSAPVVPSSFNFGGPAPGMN
# Sequence of UniProt Q6P9B6 (Q6P9B6 whole entry, looked up): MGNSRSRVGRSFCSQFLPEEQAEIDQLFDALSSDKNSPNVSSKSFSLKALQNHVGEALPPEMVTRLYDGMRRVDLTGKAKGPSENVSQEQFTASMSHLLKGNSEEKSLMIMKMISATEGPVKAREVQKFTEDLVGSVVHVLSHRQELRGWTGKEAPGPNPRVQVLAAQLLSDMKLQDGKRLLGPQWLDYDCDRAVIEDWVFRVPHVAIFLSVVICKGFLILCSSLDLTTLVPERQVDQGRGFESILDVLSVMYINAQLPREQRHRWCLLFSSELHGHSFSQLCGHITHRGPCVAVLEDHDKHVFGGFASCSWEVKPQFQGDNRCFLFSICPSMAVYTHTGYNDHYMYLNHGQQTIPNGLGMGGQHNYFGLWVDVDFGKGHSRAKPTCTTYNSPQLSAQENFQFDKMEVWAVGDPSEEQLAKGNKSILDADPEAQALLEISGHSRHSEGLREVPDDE
# Sequence of UniProt Q9HCC0 (Q9HCC0 whole entry, looked up): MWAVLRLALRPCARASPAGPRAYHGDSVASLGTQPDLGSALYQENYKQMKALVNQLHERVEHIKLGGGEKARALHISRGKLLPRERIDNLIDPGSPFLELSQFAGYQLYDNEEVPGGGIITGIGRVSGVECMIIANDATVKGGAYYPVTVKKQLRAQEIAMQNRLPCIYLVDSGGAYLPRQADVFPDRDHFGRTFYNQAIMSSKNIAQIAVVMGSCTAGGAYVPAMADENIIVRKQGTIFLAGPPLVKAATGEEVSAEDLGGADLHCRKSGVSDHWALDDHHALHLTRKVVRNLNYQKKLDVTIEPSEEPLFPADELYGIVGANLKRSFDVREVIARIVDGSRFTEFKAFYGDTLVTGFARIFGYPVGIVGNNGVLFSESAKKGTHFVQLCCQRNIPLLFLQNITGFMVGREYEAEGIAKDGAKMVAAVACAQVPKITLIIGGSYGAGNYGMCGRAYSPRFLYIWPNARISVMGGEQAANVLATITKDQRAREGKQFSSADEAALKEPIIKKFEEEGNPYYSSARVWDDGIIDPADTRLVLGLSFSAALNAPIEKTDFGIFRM
# Sequence of UniProt Q8NC54 (Q8NC54 whole entry, looked up): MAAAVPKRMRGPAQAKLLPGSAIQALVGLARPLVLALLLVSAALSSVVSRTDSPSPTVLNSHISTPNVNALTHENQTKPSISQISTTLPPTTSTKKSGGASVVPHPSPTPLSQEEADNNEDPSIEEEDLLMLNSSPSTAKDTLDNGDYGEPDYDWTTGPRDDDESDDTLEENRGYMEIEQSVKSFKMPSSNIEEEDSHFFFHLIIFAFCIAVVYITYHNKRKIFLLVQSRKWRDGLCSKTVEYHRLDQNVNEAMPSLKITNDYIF
# Sequence of UniProt P50748 (P50748 whole entry, looked up): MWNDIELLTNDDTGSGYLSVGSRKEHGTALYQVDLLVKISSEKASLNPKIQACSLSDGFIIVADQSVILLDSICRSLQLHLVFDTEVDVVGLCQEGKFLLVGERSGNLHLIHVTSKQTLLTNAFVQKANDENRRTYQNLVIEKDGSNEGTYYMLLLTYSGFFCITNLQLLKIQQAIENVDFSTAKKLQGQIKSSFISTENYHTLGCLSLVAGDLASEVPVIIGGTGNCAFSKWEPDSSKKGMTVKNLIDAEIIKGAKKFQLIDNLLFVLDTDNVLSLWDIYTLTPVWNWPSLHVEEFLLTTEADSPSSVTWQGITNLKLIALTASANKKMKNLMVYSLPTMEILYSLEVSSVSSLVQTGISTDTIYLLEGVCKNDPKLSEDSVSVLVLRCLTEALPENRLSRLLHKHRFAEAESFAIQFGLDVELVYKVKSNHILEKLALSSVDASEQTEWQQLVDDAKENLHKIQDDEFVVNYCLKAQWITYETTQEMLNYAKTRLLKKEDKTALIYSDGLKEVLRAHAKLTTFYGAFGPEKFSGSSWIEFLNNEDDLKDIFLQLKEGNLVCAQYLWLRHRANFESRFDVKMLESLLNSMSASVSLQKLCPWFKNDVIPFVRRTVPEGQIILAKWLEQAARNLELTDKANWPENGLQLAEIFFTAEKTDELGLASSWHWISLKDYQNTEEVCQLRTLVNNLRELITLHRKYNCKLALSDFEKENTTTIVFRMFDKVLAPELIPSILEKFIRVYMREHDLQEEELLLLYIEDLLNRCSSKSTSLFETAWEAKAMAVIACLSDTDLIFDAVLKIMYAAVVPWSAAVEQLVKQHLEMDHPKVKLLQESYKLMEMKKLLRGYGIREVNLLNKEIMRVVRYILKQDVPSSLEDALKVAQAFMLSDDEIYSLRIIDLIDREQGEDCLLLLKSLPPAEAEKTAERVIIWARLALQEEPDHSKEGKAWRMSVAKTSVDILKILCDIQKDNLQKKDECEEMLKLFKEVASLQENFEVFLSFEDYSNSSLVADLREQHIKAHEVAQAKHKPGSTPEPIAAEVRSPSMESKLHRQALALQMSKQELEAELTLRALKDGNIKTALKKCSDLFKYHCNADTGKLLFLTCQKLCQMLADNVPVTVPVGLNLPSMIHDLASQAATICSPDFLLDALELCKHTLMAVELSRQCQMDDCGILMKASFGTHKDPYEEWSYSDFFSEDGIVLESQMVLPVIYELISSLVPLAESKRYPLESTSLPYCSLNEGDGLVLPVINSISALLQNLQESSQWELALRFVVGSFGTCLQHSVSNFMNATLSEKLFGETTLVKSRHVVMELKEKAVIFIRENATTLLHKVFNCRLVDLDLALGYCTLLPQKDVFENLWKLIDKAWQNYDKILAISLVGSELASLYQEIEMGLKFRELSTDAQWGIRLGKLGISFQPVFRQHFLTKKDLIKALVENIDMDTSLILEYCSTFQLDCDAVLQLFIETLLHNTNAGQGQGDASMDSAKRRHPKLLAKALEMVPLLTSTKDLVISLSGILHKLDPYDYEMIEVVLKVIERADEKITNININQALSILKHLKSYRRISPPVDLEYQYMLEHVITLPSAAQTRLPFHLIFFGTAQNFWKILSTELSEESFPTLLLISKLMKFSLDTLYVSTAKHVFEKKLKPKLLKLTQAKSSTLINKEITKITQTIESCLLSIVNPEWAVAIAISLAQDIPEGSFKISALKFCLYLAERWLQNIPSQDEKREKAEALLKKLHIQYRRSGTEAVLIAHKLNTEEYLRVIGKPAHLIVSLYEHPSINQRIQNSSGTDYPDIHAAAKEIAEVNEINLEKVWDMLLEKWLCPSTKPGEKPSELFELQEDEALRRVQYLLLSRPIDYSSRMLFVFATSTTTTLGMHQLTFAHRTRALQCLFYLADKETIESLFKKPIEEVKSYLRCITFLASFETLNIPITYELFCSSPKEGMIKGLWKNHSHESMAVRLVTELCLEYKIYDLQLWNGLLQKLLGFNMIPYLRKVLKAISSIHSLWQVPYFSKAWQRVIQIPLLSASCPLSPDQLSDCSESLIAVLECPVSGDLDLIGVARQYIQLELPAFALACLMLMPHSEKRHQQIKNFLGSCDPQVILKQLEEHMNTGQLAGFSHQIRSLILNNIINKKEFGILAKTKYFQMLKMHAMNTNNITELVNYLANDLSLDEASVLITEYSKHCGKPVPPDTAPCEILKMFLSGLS
# Sequence of UniProt Q13418 (Q13418 whole entry, looked up): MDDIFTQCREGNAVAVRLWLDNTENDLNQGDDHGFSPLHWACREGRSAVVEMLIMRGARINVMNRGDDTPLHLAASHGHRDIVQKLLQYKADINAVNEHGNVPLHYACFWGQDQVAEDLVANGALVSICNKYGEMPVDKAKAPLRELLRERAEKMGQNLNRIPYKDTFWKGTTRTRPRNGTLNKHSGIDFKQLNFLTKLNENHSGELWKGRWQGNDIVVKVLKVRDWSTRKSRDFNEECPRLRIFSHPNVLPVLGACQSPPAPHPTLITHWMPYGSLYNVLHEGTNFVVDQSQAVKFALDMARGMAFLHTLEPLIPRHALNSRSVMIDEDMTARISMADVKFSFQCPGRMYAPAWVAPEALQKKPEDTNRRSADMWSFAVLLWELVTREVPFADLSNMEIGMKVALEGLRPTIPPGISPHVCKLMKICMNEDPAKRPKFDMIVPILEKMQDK
row,Target,log2 fold change
1,KDM3B (UniProt Q7LBC6),-0.01 (inactive)
2,MAP2K7 isoform 4 (UniProt O14733),-0.002 (inactive)
3,MIEF1 (UniProt L0R8F8),0.041 (inactive)
4,MARCKSL1 (UniProt P49006),-0.043 (inactive)
5,MEPCE (UniProt Q7L2J0),-0.104 (inactive)
6,MCUR1 (UniProt Q96AQ8),0.014 (inactive)
7,MED1 (UniProt Q15648),-0.025 (inactive)
8,LNPEP (UniProt Q9UIQ6),-0.001 (inactive)
9,IPO7 (UniProt O95373),0.023 (inactive)
10,LMNB1 (UniProt P20700),-0.016 (inactive)
11,MAGEC2 (UniProt Q9UBF1),-0.013 (inactive)
12,KDELR2 (UniProt P33947),-0.295 (inactive)
13,INTS7 (UniProt Q9NVH2),0 (inactive)
14,LMBRD2 (UniProt Q68DH5),-0.032 (inactive)
15,INPP5B (UniProt P32019),0.07 (inactive)
16,IRF2BPL (UniProt Q9H1B7),0.053 (inactive)
17,KIF3A (UniProt Q9Y496),-0.031 (inactive)
18,LNPK (UniProt Q9C0E8),-0.034 (inactive)
19,LEO1 (UniProt Q8WVC0),0.061 (inactive)
20,MCU (UniProt Q8NE86),0.036 (inactive)

row,Target,log2 fold change
1,MAP1LC3B2 (UniProt A6NCE7),0.037 (inactive)
2,MAST4 (UniProt O15021),0.012 (inactive)
3,ILK (UniProt Q13418),0.01 (inactive)
4,LARP7 isoform 3 (UniProt Q4G0J3),-0.002 (inactive)
5,LDAH isoform 2 (UniProt Q9H6V9),-0.03 (inactive)
6,MFN2 (UniProt O95140),0.02 (inactive)
7,MAGOHB (UniProt Q96A72),0.014 (inactive)
8,LMNB2 (UniProt Q03252),0.02 (inactive)
9,LTV1 (UniProt Q96GA3),0.16 (inactive)
10,KLHL18 (UniProt O94889),0.144 (inactive)
11,MFSD5 isoform 2 (UniProt Q6N075),-0.093 (inactive)
12,MEAK7 (UniProt Q6P9B6),0.028 (inactive)
13,MCCC2 (UniProt Q9HCC0),0.004 (inactive)
14,ITIH4 (UniProt Q14624),-0.003 (inactive)
15,KNTC1 (UniProt P50748),0.018 (inactive)
16,MFGE8 (UniProt Q08431),0.08 (inactive)
17,KCT2 (UniProt Q8NC54),-0.003 (inactive)
18,MAPK9 (UniProt P45984),-0.013 (inactive)
19,LSS (UniProt P48449),0.103 (inactive)

# Compound: CNC(=O)C1=CC=CC=C1NC2=NC(=NC=C2Cl)NC3=C(C=C(C=C3)N4CCOCC4)OC
# Assay: as above
# Outline: as §1
row,Target,log2 fold change
1,KDM3B (UniProt Q7LBC6),0.072 (inactive)
2,MAP2K7 isoform 4 (UniProt O14733),-0.04 (inactive)
3,MIEF1 (UniProt L0R8F8),0.008 (inactive)
4,MARCKSL1 (UniProt P49006),0.013 (inactive)
5,MEPCE (UniProt Q7L2J0),-0.052 (inactive)
6,MCUR1 (UniProt Q96AQ8),0.014 (inactive)
7,MED1 (UniProt Q15648),0.042 (inactive)
8,LNPEP (UniProt Q9UIQ6),-0.01 (inactive)
9,IPO7 (UniProt O95373),0.01 (inactive)
10,LMNB1 (UniProt P20700),0.007 (inactive)
11,MAGEC2 (UniProt Q9UBF1),0.015 (inactive)
12,KDELR2 (UniProt P33947),0.04 (inactive)
13,INTS7 (UniProt Q9NVH2),0.529 (active)
14,LMBRD2 (UniProt Q68DH5),-0.014 (inactive)
15,INPP5B (UniProt P32019),-0.007 (inactive)
16,IRF2BPL (UniProt Q9H1B7),0.032 (inactive)
17,KIF3A (UniProt Q9Y496),0.085 (inactive)
18,LNPK (UniProt Q9C0E8),0.012 (inactive)
19,LEO1 (UniProt Q8WVC0),-0.039 (inactive)
20,MCU (UniProt Q8NE86),0.013 (inactive)

row,Target,log2 fold change
1,MAP1LC3B2 (UniProt A6NCE7),0.026 (inactive)
2,MAST4 (UniProt O15021),-0.087 (inactive)
3,ILK (UniProt Q13418),-0.034 (inactive)
4,LARP7 isoform 3 (UniProt Q4G0J3),-0.04 (inactive)
5,LDAH isoform 2 (UniProt Q9H6V9),-0.001 (inactive)
6,MFN2 (UniProt O95140),-0.024 (inactive)
7,MAGOHB (UniProt Q96A72),-0.007 (inactive)
8,LMNB2 (UniProt Q03252),0.027 (inactive)
9,LTV1 (UniProt Q96GA3),0.083 (inactive)
10,KLHL18 (UniProt O94889),-0.077 (inactive)
11,MFSD5 isoform 2 (UniProt Q6N075),0.069 (inactive)
12,MEAK7 (UniProt Q6P9B6),-0.088 (inactive)
13,MCCC2 (UniProt Q9HCC0),-0.274 (active)
14,ITIH4 (UniProt Q14624),-0.001 (inactive)
15,KNTC1 (UniProt P50748),0.033 (inactive)
16,MFGE8 (UniProt Q08431),0.066 (inactive)
17,KCT2 (UniProt Q8NC54),0.096 (inactive)
18,MAPK9 (UniProt P45984),0.328 (active)
19,LSS (UniProt P48449),-0.091 (inactive)
